Source: PubChem BioAssay
The other results are listed elsewhere or left out. Records with an inconclusive call do not appear. Calls of active or inactive are those of the source.

Assays:
PubChem AID 1714 = details: HEK293-KCC2 + bumetanide/ouabain, thallium flux FluoZin2; at 10 µM; stronger effect = higher value
[1] = target: Solute carrier family 12 member 5 (Homo sapiens) (UniProt Q9H2X9); assay: KCC2 modulators without ouabain present, confirmation, cell-based, HEK293 KCC2, thallium flux, FluoZin2, secondary assay 2 (AID 1715;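 active means thallium flux slope more than 3 SD above or below the plate's solvent-only control mean, mostly below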;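 further: raw slope with 0.1% DMSO as baseline and bumetanide as block control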); details: HEK293-KCC2, thallium flux FluoZin2 fluorescence; at 10 µM; actives lie on both sides; F/F0 rise rate, 10–20 s post-thallium
Solute carrier family 12 member 5 (Homo sapiens), sequence (Q9H2X9 whole entry, looked up): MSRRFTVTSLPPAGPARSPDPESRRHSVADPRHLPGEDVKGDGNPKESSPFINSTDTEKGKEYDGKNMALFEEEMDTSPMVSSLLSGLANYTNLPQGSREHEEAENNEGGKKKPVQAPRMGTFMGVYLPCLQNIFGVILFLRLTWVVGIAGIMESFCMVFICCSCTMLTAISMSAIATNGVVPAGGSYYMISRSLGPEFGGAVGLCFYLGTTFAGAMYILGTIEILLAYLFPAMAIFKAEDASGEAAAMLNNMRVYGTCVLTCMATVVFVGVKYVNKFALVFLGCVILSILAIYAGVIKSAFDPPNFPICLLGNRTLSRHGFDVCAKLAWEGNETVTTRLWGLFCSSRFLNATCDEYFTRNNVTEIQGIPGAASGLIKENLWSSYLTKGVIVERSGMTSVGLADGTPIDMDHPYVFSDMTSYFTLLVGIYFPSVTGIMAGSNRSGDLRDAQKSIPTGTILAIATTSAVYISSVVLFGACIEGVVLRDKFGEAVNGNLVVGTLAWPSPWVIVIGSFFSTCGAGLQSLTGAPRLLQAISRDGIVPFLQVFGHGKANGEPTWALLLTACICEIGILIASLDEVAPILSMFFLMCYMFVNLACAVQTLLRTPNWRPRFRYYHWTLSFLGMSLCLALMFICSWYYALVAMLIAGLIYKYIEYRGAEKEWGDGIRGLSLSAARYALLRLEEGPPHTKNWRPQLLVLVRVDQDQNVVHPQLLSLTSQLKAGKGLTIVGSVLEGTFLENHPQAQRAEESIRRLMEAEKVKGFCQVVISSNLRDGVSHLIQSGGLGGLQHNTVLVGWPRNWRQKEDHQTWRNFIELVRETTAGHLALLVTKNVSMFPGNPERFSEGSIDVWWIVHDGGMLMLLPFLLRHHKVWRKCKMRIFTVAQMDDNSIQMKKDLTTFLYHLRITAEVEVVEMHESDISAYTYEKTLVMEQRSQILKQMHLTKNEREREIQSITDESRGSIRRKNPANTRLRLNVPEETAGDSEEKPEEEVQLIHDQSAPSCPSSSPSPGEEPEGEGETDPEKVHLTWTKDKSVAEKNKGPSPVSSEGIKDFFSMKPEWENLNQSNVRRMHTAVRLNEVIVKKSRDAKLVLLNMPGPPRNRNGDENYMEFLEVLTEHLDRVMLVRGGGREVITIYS

[2] = thallium flux modulation in parental HEK cells, confirmation, counter-screen for KCC2 modulator project, cell-based, counterscreen 1 (AID 1716); details: HEK293 parental cells, thallium flux FluoZin2, ouabain; at 10 µM; baseline-ratio fluorescence slope, 10–20 s after thallium
[3] = native HEK Tl+ uptake effects, second counter-screen – HEK cells, counterscreen 2, counter-screen for KCC2 modulator project, confirmation (AID 1718;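 active means thallium flux slope above the same plate's solvent-control mean plus 3 SD in both duplicate wells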;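 further: run without ouabain in cells lacking the KCC2 cotransporter; slope of fluorescence scaled to its starting value between 10 and 20 s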); details: HEK293 parental, thallium flux FluoZin-2 fluorescence slope; at 10 µM
[4] = inhibitors of TNFa-induced NFkB p65 translocation, primary screen, imaging, HUVEC, MLSMR starter and 10KST1 sets (AID 438;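 active means inhibition above 20% together with a positive visual image hit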;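 further: compound added about 3h40 before a 20 min TNFalpha stimulation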;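 on inhibition: signal is the nuclear over cytoplasmic p65 intensity ratio per well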); details: HUVEC TNFa-induced p65 nuclear translocation; cell count: measured here: nuclei count (cytotoxicity indicator), at 2.08 µM; inhibition: at 2 µM, stronger effect = higher value, 0% TNFa-plus-vehicle, 100% no-TNFa wells
[5] = inhibitors of mutant huntingtin aggregation, primary screen, imaging, exon1htt(103Q)mCFP cells, high-content imaging (AID 483;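 active means visual image review flags a hit and inhibition of aggregation exceeds 20%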;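 further: compound exposure lasted 3 days before fixation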;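 on nuclei count: percent of the per-plate median nuclei count of sample wells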); details: exon1htt(103Q)mCFP cell line, aggregate imaging, at 2 µM; inhibition of aggregation: stronger effect = higher value; nuclei count: measured here: cell count, toxicity
[6] = inhibitors of E-selectin induction by TNFa, primary screen, imaging, HUVEC, immunofluorescence, MLSMR starter and 10KST1 sets (AID 487;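 active means visually confirmed hit in the image check and inhibition above 20%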;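 on inhibition: signal is fraction of cell area covered by stained E-selectin grains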;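 on nuclei count: 100% = median nuclei count of all wells on the same plate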); details: HUVEC TNFalpha-induced E-selectin immunofluorescence imaging, at 2 µM; inhibition: stronger effect = higher value; nuclei count: measured here: cell number, toxicity
[7] = DUSP6 inhibitors restoring Erk phosphorylation by chemical complementation, primary imaging in DUSP6-transfected HeLa (AID 609;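 active means compounds giving at least 50% inhibition in the cell-based MKP-3 phosphatase rescue imaging test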;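 on inhibition: phospho-Erk level distribution per well compared with pooled transfected vehicle control wells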); details: HeLa MKP-3 transfected, phospho-Erk imaging KS statistic, at 10 µM, cells stimulated with TPA for 15 min
[8] = target: Dual specificity protein phosphatase 6 (Homo sapiens) (UniProt Q16828); assay: as above; details: HeLa MKP-3 transfected, phospho-Erk imaging KS statistic; at 10 µM; stronger effect = higher value; cells stimulated with TPA for 15 min
Dual specificity protein phosphatase 6 (Homo sapiens), sequence (Q16828 whole entry, looked up): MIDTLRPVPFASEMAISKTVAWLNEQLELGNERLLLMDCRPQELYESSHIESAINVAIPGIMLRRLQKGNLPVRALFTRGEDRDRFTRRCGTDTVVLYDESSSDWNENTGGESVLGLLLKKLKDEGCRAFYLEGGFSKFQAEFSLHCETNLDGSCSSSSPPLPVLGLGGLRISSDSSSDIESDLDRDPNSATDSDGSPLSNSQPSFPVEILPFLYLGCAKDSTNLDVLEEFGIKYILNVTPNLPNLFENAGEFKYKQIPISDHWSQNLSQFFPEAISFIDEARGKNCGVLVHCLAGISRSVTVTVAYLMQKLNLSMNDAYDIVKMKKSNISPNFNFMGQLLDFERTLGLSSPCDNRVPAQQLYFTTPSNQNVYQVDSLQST

[9] = target: Voltage-gated potassium channel subunit beta-2 (Rattus norvegicus) (UniProt P62483); assay: KvBeta enzyme negative modulators, primary screen, biochemical, NADPH fluorescence (AID 622;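 active means fluorescence slope higher than the sample average by over 3 SD, cut at about -0.22 in these data, passing the limit was not always enough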;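 further: slope of raw intensity against log time taken from 70 to 1610 s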); details: recombinant KvBeta, 4-cyanobenzaldehyde reduction, at 10 µM, stronger effect = higher value
Voltage-gated potassium channel subunit beta-2 (Rattus norvegicus), sequence (P62483 whole entry, looked up): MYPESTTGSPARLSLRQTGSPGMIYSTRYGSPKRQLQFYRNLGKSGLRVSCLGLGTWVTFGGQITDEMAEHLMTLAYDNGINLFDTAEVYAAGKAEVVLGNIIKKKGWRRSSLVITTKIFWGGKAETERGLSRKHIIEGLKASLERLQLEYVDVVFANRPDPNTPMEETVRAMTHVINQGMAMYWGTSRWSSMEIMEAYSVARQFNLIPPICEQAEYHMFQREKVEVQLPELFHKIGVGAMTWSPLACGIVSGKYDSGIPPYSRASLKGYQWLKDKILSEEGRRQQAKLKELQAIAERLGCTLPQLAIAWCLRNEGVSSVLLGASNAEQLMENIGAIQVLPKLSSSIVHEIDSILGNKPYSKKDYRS

[10] = target: Voltage-gated potassium channel subunit beta-2 (Rattus norvegicus) (UniProt P62483); assay: KvBeta positive modulators, primary screen, biochemical, NADPH fluorescence (AID 623;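 active means NADPH fluorescence slope more negative than the mean of all samples by about 3 SD, 99.7% confidence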;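 further: fluorescence intensity change per second fitted from 20 to 320 s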); details: Recombinant KvBeta, NADPH fluorescence decrease slope, 10 min; at 10 µM; stronger effect = lower value
[11] = target: Alpha-2C adrenergic receptor (Homo sapiens) (UniProt P18825); assay: modulators of alpha2C/GIRK thallium flux, primary screen, cell-based, HEK293 alpha2C/GIRK1/2 (AID 624;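 active means fluorescence slope after compound addition differing from the mean of all screened samples at 99.7% confidence, in either direction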;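 further: slope of fluorescence ratio to pre-addition baseline per second over 15 to 24 s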); details: thallium flux BTC fluorescence, at 10 µM, actives lie on both sides
Alpha-2C adrenergic receptor (Homo sapiens), sequence (P18825 whole entry, looked up): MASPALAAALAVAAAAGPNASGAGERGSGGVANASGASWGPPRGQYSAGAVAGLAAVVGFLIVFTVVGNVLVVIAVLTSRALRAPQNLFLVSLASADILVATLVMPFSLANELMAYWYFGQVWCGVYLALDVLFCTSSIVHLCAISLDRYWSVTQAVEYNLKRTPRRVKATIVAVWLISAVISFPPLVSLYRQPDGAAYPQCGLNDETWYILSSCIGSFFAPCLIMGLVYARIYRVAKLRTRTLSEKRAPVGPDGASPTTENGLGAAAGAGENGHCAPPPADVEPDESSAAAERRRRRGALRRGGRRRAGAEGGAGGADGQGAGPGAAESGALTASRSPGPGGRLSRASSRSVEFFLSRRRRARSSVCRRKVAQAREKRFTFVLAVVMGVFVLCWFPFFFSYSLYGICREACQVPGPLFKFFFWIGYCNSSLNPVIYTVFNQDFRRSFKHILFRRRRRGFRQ

[12] = inhibitors of Chlamydomonas gravitaxis, primary screen, whole organism, Chlamydomonas reinhardtii, WT vs cilia-less mutant, absorbance, 96-well (AID 463189;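 active means inhibition at or above 50% relative to wild type and mutant plate controls; inactive means inhibition below 50%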;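 further: 0% = wild type cc124 cells in DMSO and 100% = ciliumless bld1 mutant cells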); details: OD600 absorbance, 2 days, at 10 µM, stronger effect = higher value
[13] = inhibitors of Sendai virus-induced IRF3 signaling, primary screen, TLR/RLR signaling modifier project, cell-based, Sendai virus stimulus, luciferase, 10K MLSCN set (AID 602276;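 active means inhibition at or above 50% at 10 µM; inactive means inhibition below 50%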;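 further: firefly luciferase from ISG56 promoter only with Renilla not read in this screen; 0% = Sendai virus plus DMSO and 100% = medium plus DMSO without virus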); details: HEK293 RL24 IRF3 luciferase reporter, at 10 µM, stronger effect = higher value
[14] = inhibitors of poly I:C-induced TLR3 signaling, primary screen, cell-based, poly I:C stimulus, luciferase, 10K MLSCN set (AID 602277;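 active means inhibition of the reporter signal at or above 50%; inactive means inhibition below 50%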); details: HEK293-TLR3 RL24 IRF3 luciferase reporter, at 10 µM, stronger effect = higher value
[15] = target: Solute carrier family 12 member 5 (Homo sapiens) (UniProt Q9H2X9); assay: KCC2 modulators in sodium-free buffer, confirmation, cell-based, HEK293 KCC2, thallium flux, secondary assay (AID 1713;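 active means thallium flux slope above the same plate's solvent-only control mean plus 3 SD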); details: FluoZin2 fluorescence, at 10 µM, stronger effect = higher value
[16] = target: Solute carrier family 12 member 5 (Homo sapiens) (UniProt Q9H2X9); assay: KCC2 inhibitors and activators, ouabain retest, confirmation, HEK-KCC2 cells (AID 1717;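 active means thallium flux slope beyond 3 SD from same-plate DMSO control mean in most replicates, usually higher, sometimes lower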;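 further: slope of initial-normalized fluorescence between seconds 10 and 20 after thallium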); details: HEK293-KCC2, thallium flux FluoZin2 fluorescence, at 10 µM, bidirectional: low = inhibitor, high = activator

Question: Which normalized thallium flux (PubChem AID 1714) does the source give for `CCC(CC)NC(=O)CSc1nnc(-c2c[nH]c3ccccc23)o1` here?
Answer: The normalized thallium flux was 0.00461 (inactive).

Question: And the normalized thallium flux [1]?
Answer: The normalized thallium flux was 0.0248 (active).

Question: What about the thallium flux rate (normalised fluorescence) [2] of the same compound?
Answer: Its thallium flux rate (normalised fluorescence) is 0.00757 (inactive).

Question: And the thallium flux slope [3]?
Answer: Its thallium flux slope is 0.0106 (inactive).

Question: With `COc1c2occc2c(OC)c2c(=O)cc(C)oc12` as the compound, how does the cell count [4] read?
Answer: Its cell count is 555.

Question: What about the inhibition [4] of the same compound?
Answer: The inhibition was -5.1% (inactive).

Question: And the inhibition of aggregation [5]?
Answer: The inhibition of aggregation was 13.1% (inactive).

Question: What about the nuclei count [5] of the same compound?
Answer: The nuclei count was 103%.

Question: And the inhibition [6]?
Answer: The inhibition was -78.7% (inactive).

Question: And the nuclei count [6]?
Answer: Its nuclei count is 136%.

Question: And the z-score ([7]; measured here: cell density z-score)?
Answer: Its z-score is -0.618.

Question: And the z-score ([7]; measured here: nuclear c-Myc green intensity z-score)?
Answer: Its z-score is 0.0772.

Question: And the z-score ([7]; measured here: nuclear pErk red intensity z-score, stronger effect = higher value)?
Answer: Its z-score is -0.0412.

Question: And the inhibition [8]?
Answer: Its inhibition is 21.2% (inactive).

Question: What about the fluorescence slope [9] of the same compound?
Answer: The fluorescence slope was -0.445 (inactive).

Question: And the NADPH fluorescence slope [10]?
Answer: Its NADPH fluorescence slope is -4.4e-05 (inactive).

Question: What about the slope [11] of the same compound?
Answer: Its slope is 0.00425 (inactive).

Question: And the inhibition [12]?
Answer: The inhibition was -3.66% (inactive).

Question: What about the inhibition [13] of the same compound?
Answer: The inhibition was 14.8% (inactive).

Question: What about the inhibition [14] of the same compound?
Answer: Its inhibition is 36% (inactive).

Question: What does the source list for `CCOC(=O)c1c(NC(=S)NC)sc2c1CCCC2`?
Answer: normalised thallium flux (F/F0 slope) [15]: 0.0181 (active); normalized thallium flux [1]: 0.0972 (active); thallium flux rate (normalised fluorescence) [2]: 0.0987 (active); thallium flux slope [3]: 0.101 (active)

Question: What does the source list for `CCn1c(SCC(=O)c2ccc3ccccc3c2)nnc1-c1cccs1`?
Answer: normalised thallium flux (F/F0 slope) [15]: 0.00706 (inactive); normalized thallium flux [1]: 0.0307 (inactive); thallium flux rate (normalised fluorescence) [2]: 0.00707 (inactive); raw Tl+ flux slope (below DMSO = inhibition, above = activation) [16]: 0.0159 (active); thallium flux slope [3]: 0.0101 (inactive)

Question: Which normalised thallium flux (F/F0 slope) [15] does the source give for `Cc1sc2ncnc(Sc3nc4ccccc4s3)c2c1C` here?
Answer: The normalised thallium flux (F/F0 slope) was 0.0102 (inactive).

Question: What about the normalized thallium flux [1] of the same compound?
Answer: The normalized thallium flux was 0.0292 (inactive).

Question: What about the thallium flux rate (normalised fluorescence) [2] of the same compound?
Answer: The thallium flux rate (normalised fluorescence) was 0.00801 (inactive).

Question: What about the thallium flux slope [3] of the same compound?
Answer: Its thallium flux slope is 0.0107 (inactive).

Question: Which results are given for `Cc1ccc(C(=O)NC(=S)Nc2ccccc2C)cc1`?
Answer: normalized thallium flux (PubChem AID 1714): 0.0441 (active); normalized thallium flux [1]: 0.0421 (active); thallium flux rate (normalised fluorescence) [2]: 0.0432 (active); raw Tl+ flux slope (below DMSO = inhibition, above = activation) [16]: 0.0453 (active); thallium flux slope [3]: 0.0284 (active)
